Screens: PubChem BioAssay, National Center for Advancing Translational Sciences (NCATS)
JMJD2A Tudor inh = inhibitors of human JMJD2A Tudor domain; O75164; AlphaScreen JMJD2A-Tudor / H3K4me3 peptide binding; Potency, µM (top dose mostly 114 µM), without a hit: at the top dose activity change, negative = inhibition, most hits filed as inhibitors; 390,000 compounds, 4.4% hits; AID 504339; also: potency is read from the fitted curve at half-maximal effect; % is scaled to controls: 0 for no effect and ±100 for the full control effect; nearly all actives have a fitted effect of over 50% in size
Target sequence (O75164 whole entry, looked up, the tested form may be a part): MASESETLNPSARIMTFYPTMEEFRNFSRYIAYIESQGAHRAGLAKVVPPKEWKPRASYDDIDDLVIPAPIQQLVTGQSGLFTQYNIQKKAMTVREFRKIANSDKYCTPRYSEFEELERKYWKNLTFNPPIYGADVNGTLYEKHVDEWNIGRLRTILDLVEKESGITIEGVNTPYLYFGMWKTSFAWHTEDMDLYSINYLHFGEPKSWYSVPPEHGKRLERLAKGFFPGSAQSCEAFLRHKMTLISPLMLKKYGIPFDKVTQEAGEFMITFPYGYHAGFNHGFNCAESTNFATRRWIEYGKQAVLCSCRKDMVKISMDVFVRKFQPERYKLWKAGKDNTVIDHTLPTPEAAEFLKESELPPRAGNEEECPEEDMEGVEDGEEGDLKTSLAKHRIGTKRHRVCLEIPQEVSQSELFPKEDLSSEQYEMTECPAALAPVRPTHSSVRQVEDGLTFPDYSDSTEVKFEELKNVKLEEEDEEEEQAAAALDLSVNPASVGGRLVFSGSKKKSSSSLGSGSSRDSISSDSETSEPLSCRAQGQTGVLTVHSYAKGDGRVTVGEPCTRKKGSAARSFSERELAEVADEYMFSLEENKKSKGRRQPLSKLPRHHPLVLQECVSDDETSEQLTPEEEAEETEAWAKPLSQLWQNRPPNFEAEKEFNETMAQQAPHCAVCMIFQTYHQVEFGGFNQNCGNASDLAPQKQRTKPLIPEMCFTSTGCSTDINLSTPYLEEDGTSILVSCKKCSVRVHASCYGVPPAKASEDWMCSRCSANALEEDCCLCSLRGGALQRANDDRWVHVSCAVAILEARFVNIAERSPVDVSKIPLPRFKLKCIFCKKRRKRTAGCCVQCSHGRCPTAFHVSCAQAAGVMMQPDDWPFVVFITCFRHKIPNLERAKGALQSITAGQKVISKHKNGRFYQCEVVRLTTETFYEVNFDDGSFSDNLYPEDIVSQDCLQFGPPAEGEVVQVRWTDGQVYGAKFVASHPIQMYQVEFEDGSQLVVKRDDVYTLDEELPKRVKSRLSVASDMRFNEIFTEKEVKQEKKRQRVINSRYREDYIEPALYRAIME
Six1-Eya2 blk = blocks human Six1 binding to Eya2 | Q15475+O00167 | AlphaScreen GST-Six1/His-Eya2 binding, biochemical; hits give low values | activity change, % (test concentration not listed) | 360,000 compounds, 0.56% hits | AID 651725; in the data active = activity change below about -65%; inconclusive = mostly about -30% to -63%; also: % is scaled to controls: 0 for no effect and ±100 for the full control effect
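GST-Six1 + His-Eya2 (5X stock: 250/500 nM); Tris pH 8.0, 300 mM NaCl, 0.05% BSA, 0.02% Tween 20; GSH donor/Ni acceptor beads; 1 h 37 °C dark; AlphaScreen readout.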
G9a inh = inhibitors of human histone lysine methyltransferase G9a; Potency, µM (titrated, usually from 102 µM), without a hit: at the top dose activity, negative = inhibition, hits mostly inhibitors; Q96KQ7; G9a H3K9 monomethylation, AlphaScreen, 2 h; 350,000 compounds, 8.8% hits; also: potency is read from the fitted curve at half-maximal effect; % is scaled to controls: 0 for no effect and ±100 for the full control effect; nearly all actives have a fitted effect of over 75% in size
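Quantitative HTS format: methyltransferase activity on a biotin-tagged H3K9 peptide is measured by AlphaScreen, using a rabbit anti-monomethyl-H3K9 antibody with streptavidin donor and anti-IgG acceptor beads. Final levels are 20 nM enzyme, 500 nM peptide, 20 uM SAM; 2 h RT.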
BAZ2B block = blocks human BAZ2B; AlphaScreen BAZ2B-H3K14Ac peptide displacement; AID 504333; 360,000 compounds, 4.4% hits; Potency, µM (titrated, usually from 114 µM), for inactives: at the top dose activity change, negative = inhibition, most hits filed as inhibitors; Q9UIF8; also: potency is read from the fitted curve at half-maximal effect; % is scaled to controls: 0 for no effect and ±100 for the full control effect; nearly all actives have a fitted effect of over 60% in size
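AlphaScreen displacement of biotin-H3(5-23)K14Ac peptide (50 nM final) from BAZ2B (50 nM final) in PBS pH 7.4, 0.01% Tween-20; complex preformed 30 min RT, then compounds (top 110 uM) 30 min RT, beads 20 min dark.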
CtBP-E1A blk = blocks the CtBP interaction with E1A; activity change, % (no concentration beside the values); AID 651724; AlphaScreen GST-E1A/His-CtBP binding, 1536-well; hits give low values; 340,000 compounds, 0.49% hits; in the data active = activity change below about -65%; inconclusive = mostly about -30% to -63%; also: % is scaled to controls: 0 for no effect and ±100 for the full control effect
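Protein mix (5X: 125 nM each GST-E1A, His-CtBP) was incubated with pinned compound 2 h at 37 deg C in dark, in 50 mM Tris pH 8.0 buffer with 300 mM NaCl. Glutathione donor and nickel acceptor beads followed; AlphaScreen signal read after 1 h.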
HP1b binding inh = inhibitors of HP1-beta chromodomain binding to methylated histone tails | P83916 | AlphaScreen HP1-beta / biotin-H3K9me3 peptide binding | Potency, µM (highest dose often 114 µM), for the others: at the top dose activity change, negative = inhibition, usual class: inhibitors | 390,000 compounds, 0.56% hits | AID 540317; also: potency is read from the fitted curve at half-maximal effect; nearly all actives have a fitted effect of over 70% in size
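AlphaScreen: HP1-beta (50 nM) preformed 30 min with biotin-H3(1-18)K9me3 peptide (50 nM) in PBS pH 7.4, 0.01% Tween-20. Compound added for 30 min at RT, then streptavidin donor/nickel chelate acceptor beads (10 ug/mL) for 30 min.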
Numbers without * were called inactive; ? = inconclusive; · = not tested or not shown; [ ] = another dose, or the depositor's remark. Hits are enriched below; roughly 10% of the tested compounds scored in any of these assays. Unless noted, calls follow the shape of the dose curve; as a rule, active = well fitted inhibition curve with a large enough effect; inconclusive = small, poorly fitted or top-dose-only effect; inactive = no such curve, though single readings can be large or run the other way.

SMILES | JMJD2A Tudor inh | Six1-Eya2 blk | G9a inh | BAZ2B block | CtBP-E1A blk | HP1b binding inh
Cc1ccc(S(=O)(=O)N/N=C/c2cccc(OC3CSC3)c2)cc1 | -23% | -13 | 8.9µM* | -5% | -14 | 15%
CCN(C(=O)C1CCN(S(=O)(=O)c2ccc3c(c2)CCCN3C(C)=O)CC1)c1cccc(C)c1 | -4% | · | 6%[59 µM] | 0% | · | 30%[57 µM]
Cc1cccc(-n2c(=O)c3c4c(sc3n3c(C)nnc23)CCCC4)c1 | 1% | · | -3%[59 µM] | 40% | · | 92%
CCCCn1c(C23CC4CC(CC(C4)C2)C3)n[nH]c1=S | 32µM* | -2 | · | -34% | -3 | -10%
COCCNC(=S)Nc1ccc2[nH]c(=O)[nH]c2c1 | -10% | 2 | 18µM* | -22% | · | -2%
N#CC1=C2N=C(N)c3ccccc3N2C2=C(C(=O)CCC2)C1c1ccc(F)cc1 (stereo not drawn) | ? | -7 | -35% | -35% | -1 | 3%
O=C(NNC(=O)c1cccc(Br)c1)Nc1ccc(Cl)cc1 | 13µM* | 2 | 0% | -10% | 0 | ?
CN(C(=O)COC(=O)C1CCN(S(=O)(=O)c2c(Cl)cccc2Cl)CC1)C1CCCCC1 | -8% | 8 | 40µM* | -29% | 0 | 66%
COCCn1c(=O)c(CCc2ccccc2)nc2cnc(Oc3ccccc3)nc21 | · | · | 8%[0.501 µM] | · | · | ·
COc1cccc(NC(=O)CSc2nc3n[nH]c(C)c3c(=N)n2-c2cccc(OC)c2)c1 | -11% | ? | 3%[12.7 µM] | ? | ? | 21%
COc1cc(OC)c(OC)cc1CN1CCc2nc(Nc3ccc4c(c3)OCCO4)ncc2C1 | 56µM* | · | 14µM* | 45µM* | · | -13%
Cc1onc(-c2ccccc2Cl)c1C(=O)Nc1ccc(-n2nncc2-c2ccco2)cc1 | ? | -14 | 40µM* | ? | -12 | -6%
CC(=O)Nc1cccc(C(=O)N/N=C/c2cccnc2)c1 | 45µM* | -1 | 41% | -3% | 0 | -11%
O=c1[nH]c2ccccc2n1CCCSCCCn1c(=O)[nH]c2ccccc21 | -19% | -1 | -22% | 4% | -2 | 19%
COc1ccccc1N1CCN(C(=O)c2ccc([N+](=O)[O-])s2)CC1 | -20% | 1 | 45µM* | -5% | -20 | -4%
Cc1ccccc1C(OCCN(C(C)C)C(C)C)c1ccccc1 (stereo not drawn) | 0.89µM* | -2 | 28µM* | ? | 3 | ?
O=C(CSc1ncc2c(n1)-c1ccccc1N(Cc1ccc(F)cc1)S2(=O)=O)NCCc1ccccc1 | 0% | · | 9%[59 µM] | 0% | · | 24%
CCc1ccc(C(=O)c2cn(Cc3ccc(F)cc3)c3cc(OC)c(OC)cc3c2=O)cc1 | -21% | · | -41%[59 µM] | -28% | · | 13%
CCOc1cccc2c1OC(c1cc(OC)c(OC)c(OC)c1)N1N=C(c3ccc(C)o3)CC21 (stereo not drawn) | -34% | -6 | 13µM* | ? | -8 | 11%
O=C(Nc1sc2c(c1C(=O)NCc1ccccc1)CCCC2)c1cc(=O)c2ccccc2o1 | -18% | · | 11µM* | -12% | · | ?
CN(C)CCn1c(=N)n(CC(O)c2ccc(Cl)c(Cl)c2)c2ccccc21 (stereo not drawn) | -15% | 10 | 45µM* | -8% | -21 | 14%
C/C(=N\NC(=O)c1cccc(N/N=C(\C)c2cc(O)ccc2O)c1)c1cc(O)ccc1O | 13µM* | ? | ? | 11µM* | ? | ?
CC1=CC2=NC(=O)/C(=C\c3cccn3CCOc3cc(C)cc(C)c3)C(=N)N2O1 | ? | -21 | 40µM* | ? | -1 | -10%
CC1CC(OCC(O)CN2CCOCC2)CC(C)(C)C1 (stereo not drawn) | -15% | 11 | -11%[59 µM] | 3% | -4 | 36%
O=C(NCc1ccc(Cl)cc1)c1ncn[nH]1 | -8% | -5 | -5% | 79µM* | -12 | 30%
SMILES | JMJD2A Tudor inh | Six1-Eya2 blk | G9a inh | BAZ2B block | CtBP-E1A blk | HP1b binding inh
O=C(CCCN1C(=O)/C(=C/c2cccs2)SC1=S)Nc1ccc(O)c(C(=O)O)c1 | · | · | 45µM* | ? | · | ·
CN1CCN(C(=S)c2ccc(N(C)C)cc2)CC1 | -18% | -3 | ? | 1% | -4 | ?
COc1ccc(NC(=O)c2cc(=O)c3ccccc3o2)cc1Cl | -22% | -7 | 56µM* | -34% | 8 | 26%
CCOC(=O)c1sc(NC(=O)C(C)Oc2ccc(OC)cc2)c(C(=O)OCC)c1C (stereo not drawn) | -25% | · | -17%[59 µM] | 5% | · | 44%
O=C(/C=C/c1ccc(Br)cc1)c1ccco1 | -11% | 11 | 0%[59 µM] | 1% | 6 | 6%
O=C(N/N=C/c1ccc(OC(=O)c2ccc(Br)cc2)cc1)c1ccncc1 | ? | ? | -8% | -13% | 5 | 26%
COc1cccc(-n2c(Cc3cc(=O)[nH]c(=O)[nH]3)nnc2SC(C)C)c1 | -12% | -1 | 40µM* | 9% | 5 | 57%
Cc1c(NC(=O)c2ccc(Cl)cc2)cc(C(C)C)c(O)c1S(=O)(=O)c1ccc(Cl)cc1 | -15% | · | -2%[59 µM] | -9% | · | 10%
C=CCC(NCc1ccccc1)c1ccccc1 (stereo not drawn) | 4% | 40 | -37%[59 µM] | -4% | 1 | 41%
c1ccc2c(C3=NNC(=NC4CCCCC4)SC3)c[nH]c2c1 | ? | -16 | ? | ? | -10 | -17%
Cc1cccc(N2CCN(CCNC(=O)Nc3ccc(Cl)cc3)CC2)c1C | -17% | · | -27%[59 µM] | -3% | · | 0%
Cc1ccc(-c2nnc(SCC(=O)N3CCCC3)o2)cc1C | ? | 37 | 50µM* | -1% | 0 | 33%
O=[N+]([O-])c1cc(-c2ccc(/C=N/c3nc4ccccn4c3-c3ccco3)o2)ccc1Cl | ? | -25 | 13µM* | 45µM* | -10 | -17%
COc1ccc(/C=N/Nc2ccc([N+](=O)[O-])cc2)cc1O | ? | 10 | ? | 50µM* | -1 | ?
Oc1ccc(N=Nc2nc(-c3ccccc3)c(-c3ccccc3)[nH]2)cc1 | 22µM* | ? | 20µM* | 11µM* | -5 | -72%
COc1ccc(-c2nc3cc(C(C)C)ccc3o2)cc1NC(=O)c1ccccc1[N+](=O)[O-] | -6% | · | 7%[59 µM] | -19% | · | 26%
CC1OC(CC(=O)O)CC2=C1C(=O)c1c(O)cccc1C2=O (stereo not drawn) | 56µM* | -89* | · | · | 1 | ?
COc1cccc2c(=O)c(SC(F)(F)C(F)C(F)(F)F)c(C)[nH]c12 (stereo not drawn) | -5% | -2 | ? | -1% | -8 | 12%
CCOC(=O)c1ncc2[nH]c3cccc(OC(C)C)c3c2c1C | · | · | -11%[59 µM] | · | · | ·
Cc1nn(-c2ccccn2)c2nc(-c3cccs3)cc(C(=O)NCc3ccco3)c12 | ? | -8 | 45µM* | -11% | -17 | 22%
Cc1nn(CCO)c2ncc(C(=O)c3cc(Cl)ccc3O)cc12 | -14% | 2 | 8% | 5% | -9 | 3%
CN(C)CCCn1c(=S)[nH]c2ccccc2c1=O | 0% | -4 | 50µM* | -5% | -6 | 4%
O=C(CSc1ncccc1C(=O)Oc1ccccc1Cl)Nc1ccccc1Cl | -5% | · | -5%[59 µM] | 22% | · | 23%
